This note sets out measurements from PubChem BioAssay (NCATS).

Inconclusive results are not listed. Unmarked numbers belong to inactive results. Calls come from the whole dose curve; as a rule, active = well fitted inhibition curve with a large enough effect; inconclusive = small, poorly fitted or top-dose-only effect; inactive = flat fitted curve, though single readings scatter.
% is set by controls: 0 for no effect and ±100 for the full control effect.

In the test the test system is KB-3-1. Nature of the test: Cytotoxic Profiling of Annotated Libraries Using Quantitative High-Throughput Screening (AID 1296008). Note: nearly all actives have a fitted effect of over 60% in size. The note with it: Five cell lines viability, CellTiter-Glo ATP luminescence, 48-72 h; max response: stronger effect = lower value. Put shortly:
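Compounds were pin-transferred onto cells and incubated 48 or 72 hr at 37 degree Celsius, 95% humidity. CellTiter-Glo was added, plates sat 10 min at room temperature, then ATP-coupled luminescence was imaged as the viability read-out.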
For orientation: ATP-based viability assays read luminescence as a measure of living cells.
Regarding `COc1cc(C)c(/C=C/C(C)=C/C=C/C(C)=C/C(=O)O)c(C)c1C`, the max response was -4.57%.
Take `CNCC(=O)N[C@@H](CCCN=C(N)N)C(=O)N[C@H](C(=O)N[C@@H](Cc1ccc(O)cc1)C(=O)N[C@H](C(=O)N[C@@H](Cc1cnc[nH]1)C(=O)N1CCC[C@H]1C(=O)N[C@@H](C)C(=O)O)C(C)C)C(C)C`: the max response was 1.41%.
With `O=C(O)COc1ccc(CCNS(=O)(=O)c2ccccc2)s1` the figure was -3.19%; with `CCOC(=S)SSC(=S)OCC`, 4.67%.
With `COc1ccccc1N1CCN(CCCC(=O)c2ccc(F)cc2)CC1` the figure was -4.67%; with `CCCOC(=O)c1ccccc1O`, -1.94%.
